aSyn yeast inh = alpha-synuclein toxicity inhibition in yeast; Yeast expressing alpha-synuclein, growth rescue, BacTiter-Glo, 24 h; Potency, µM (highest dose often 46.1 µM), usual class: activators; hit rate 0.14% among 370,000; AID 652106; note: nearly all actives have a fitted effect of over 65% in size
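Readout is rescue of growth in alpha-synuclein-expressing yeast, so inhibitors of toxicity appear as activators. Growth after 24 hr at 30 deg C in galactose medium is quantified by luminescence.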
FUS yeast rescue = FUS proteinopathy suppression in yeast; S. cerevisiae FUS-expressing, growth rescue, OD600, 24 h; Potency, µM (highest dose often 76.6 µM), usual class: activators; hit rate 0.24% among 390,000; note: nearly all actives have a fitted effect of over 55% in size
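Read-out: OD at 600 nm after 24hr at 30C, reporting rescue of FUS-induced yeast toxicity. Cells at OD 0.005 in galactose (2%) minimal medium; compounds tested in a dilution series; CP55940 titration from 92uM final as control.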
Abeta yeast res = compounds reversing amyloid beta toxicity in yeast | yeast expressing A-beta42, growth rescue, OD600, 48 h; response scale: 0% DMSO, 100% iron-clioquinol control | Potency, µM (highest dose often 46.1 µM), actives largely listed as activators | hit rate 0.063% among 410,000; note: nearly all actives have a fitted effect of over 55% in size
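Yeast A-beta toxicity model in growth medium with pinned compounds, 48 h at 30 C; growth read as absorbance at 600 nm. Normalized to FeCl3/clioquinol equimolar mix (positive) and DMSO (negative).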
TDP43 rescue = inhibitors of TDP-43 toxicity in yeast; TDP-43 expressing yeast growth rescue, BacTiter-Glo, 24 h; Potency, µM (series often up to 46.1 µM), usual class: activators; hit rate 1.8% among 410,000; note: nearly all actives have a fitted effect of over 50% in size
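Galactose-induced TDP-43 yeast, OD600=0.02, compound pinned; 24 hr, 30 deg C; BacTiter-Glo luminescence for growth. Inhibitors of TDP-43 toxicity read as activators.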
A number is an active result; – = inactive; ? = inconclusive; · = no result shown; ! = not active in a repeat; [ ] = another dose, or the depositor's remark. Most compounds without a hit are left out; they make up all but 2.1% or so of the library. Calls come from the whole dose curve; as a rule, active = well fitted curve in the direction sought with a large enough effect; inconclusive = small, poorly fitted or top-dose-only effect, or another doubt; inactive = no such curve, though single readings can be large; an effect the other way counts as inactive or inconclusive.

SMILES | aSyn yeast inh | FUS yeast rescue | Abeta yeast res | TDP43 rescue
COc1cc([C@@H]2c3cc4c(cc3[C@@H](O)[C@H]3COC(=O)[C@H]23)OCO4)cc(OC)c1O | – | · | · | ·
O=C(O)CCC(=O)NCCC1=c2ccccc2=N/C1=C\c1c(O)n(Cc2ccc(F)cc2)c(=S)[nH]c1=O | – | 20µM | – | –
Cc1c(C(c2ccc(F)cc2)c2c(O)c3ccccc3oc2=O)c(=O)n(-c2ccccc2)n1C (configuration not stated) | – | ? | ? | ?
COc1ccc(C2CC(c3c(O)n(CCc4ccccc4)c(=O)[nH]c3=O)=NN2)cc1OC (configuration not stated) | – | 22.4µM | – | –
CCCCC[C@H]1CCCCC[C@H](O)C[C@H](O)[C@@H](O)/C=C/C(=O)O1 | – | – | – | –
CC12CCC3C(CCC4CC(=O)C(C(O)C(F)(F)F)CC43C)C1CCC2O (configuration not stated) | – | – | – | 14.1µM
COc1ccc(-c2noc(=O)n2Cc2cc(C)ccc2C)cc1 | – | – | – | 18µM
O=C1/C(=C/c2cc([N+](=O)[O-])ccc2Cl)N2CCC1CC2 | – | – | – | 17.8µM
O=C1CC(=O)N(c2ccccc2)C(=O)N1c1ccccc1 | – | – | – | –
CCC(=O)c1cn(Cc2ccccc2)c2ccccc12 | – | – | – | 8.9µM
ClCCN(CCCl)c1ccc(/C=C/c2sc3ccccc3[n+]2CCCCI)cc1 | – | · | · | ·
O=C(c1ccco1)c1cn(Cc2ccccc2)c2ccccc12 | – | – | – | 22µM
COc1ccc(NC(=O)CN2C(=O)CN=C(c3ccccc3)c3ccccc32)c(OC)c1 | · | – | – | –
Nc1c(C(=O)Nc2ccc(OC(F)(F)F)cc2)sc2nc3c(cc12)N1CCC3CC1 | · | – | – | –
CC1=CC(=O)OC2CC3OC4C[C@@H](C)C5OC6CC7O[C@]8(C)C/C=C\C9OC%10CC%11OC(CC(C)C%12OCCO%12)CC(O)[C@]%11(C)OC%10CC9OC8C[C@]7(C)O[C@]6(C)CCC5OC4C[C@]3(C)OC12 (some centres not stated) | – | 10µM | – | –
Cc1nn(-c2nccs2)c2c1C(=O)CC(C)(C)C2Br (configuration not stated) | – | – | – | 14µM
CCOC(=O)c1ccc(N2C(=O)CC(N3CCC(O)(c4ccc(Cl)cc4)CC3)C2=O)cc1 (configuration not stated) | – | – | – | 5.62µM
O=C1/C(=C/c2cccc([N+](=O)[O-])c2)N2CCC1CC2 | – | – | – | –
CC(=O)c1ccc2c(c1)C1C(Cl)C(Sc3ccccc3[N+](=O)[O-])CC1C(c1ccccc1)N2 (configuration not stated) | – | 39.8µM | – | –
C=C(CC1CC(O)[C@]2(C)OC3CC4OC5C[C@]6(C)O[C@]7(C)CCC8OC9C[C@]%10(C)OC%11C(C)=CC(=O)OC%11CC%10OC9C[C@@H](C)C8OC7CC6O[C@]5(C)C/C=C\C4OC3CC2O1)C(=O)O (some centres not stated) | – | ? | – | ?
COc1cccc(NC(=O)N2CCc3nc(Nc4ccc(C(C)C)cc4)ncc3C2)c1 | – | – | ? | 12.6µM
COc1ccc(C(c2c(O)c3ccccc3oc2=O)c2c(C)n(C)n(-c3ccccc3)c2=O)cc1 (configuration not stated) | – | – | – | 22.4µM!
C[C@]12C=CC(=O)C=C1CC[C@@H]1[C@@H]2CC[C@]2(C)C(=O)CC[C@@H]12 | – | – | – | –
COC(=O)C1CN(C#N)N(c2ccc(Cl)cc2)C12c1ccccc1-c1ccccc12 (configuration not stated) | – | – | – | 15.8µM
CC(C)(C)c1ccc(C(=O)Nc2ccc3nc(SCC(=O)N4CCCC4)sc3c2)cc1 | · | ? | – | ?
SMILES | aSyn yeast inh | FUS yeast rescue | Abeta yeast res | TDP43 rescue
Cc1ccccc1-n1nc(C)c2c1NC(=O)CSC2c1ccc(Cl)cc1 (configuration not stated) | · | – | – | 17.8µM
CC(=O)Nc1ccc(OC(=O)N2CCN(/[N+]([O-])=N/Oc3ccc([N+](=O)[O-])cc3[N+](=O)[O-])CC2)cc1 | – | · | · | ·
O=C(c1ccco1)c1cn(Cc2ccccc2Cl)c2ccccc12 | – | – | – | ?
CCCCCNC(=O)C(c1ccncc1)n1c(=O)c(-c2cc3ccccc3[nH]2)nc2ccccc21 (configuration not stated) | – | – | ? | ?
O=S(=O)(Nc1ccc(-c2nc3ccccc3o2)cc1)c1ccccc1 | – | – | – | 14.1µM
Cn1cnc([N+](=O)[O-])c1Sc1ccc([N+](=O)[O-])cc1 | – | – | – | 20µM
CC12CCC3c4ccc(O)c([N+](=O)[O-])c4CCC3C1CCC2=O (configuration not stated) | – | – | – | ?
O=C(Nc1ccc(F)cc1F)c1cccn(Cc2ccccc2)c1=O | – | – | – | –[9.22 µM]
Cc1nc(-c2cccc(NC(=O)c3ccc(Cl)c(S(=O)(=O)N4CCCC4)c3)c2)cs1 | – | – | – | ?
Cc1ccccc1-n1nc(C)c2c1NC(=O)CSC2c1ccc(N(C)C)cc1 (configuration not stated) | · | ? | – | –
Cc1cccc(C)c1-n1nnnc1C(c1cccc2ccccc12)N1CCC(n2c(=O)[nH]c3ccccc32)CC1 (configuration not stated) | – | – | – | 22.4µM
COCCCn1c(N)c(C(=O)Nc2ccccc2)c2nc3ccccc3nc21 | – | – | – | –
O=C(N/N=C/c1c(O)n(Cc2ccc(F)cc2)c(=O)[nH]c1=O)c1ccccc1 | – | – | – | –
C[C@]12CCC(=O)C(O)=C1CC[C@@H]1[C@@H]2CC[C@]2(C)C(=O)CC[C@@H]12 | – | – | – | 12.6µM
COc1ccc(-c2nc(CSCC(=O)N3CCN(c4ccc(F)cc4)CC3)c(C)o2)cc1 | · | ? | – | ?
CC1(C)C(C(=O)N2CCN(c3ccc(Cl)cc3)CC2)C1(C)C | – | – | – | ?
CCCCn1c(O)c(C(CC)=NCc2ccc(F)cc2)c(=O)[nH]c1=O | – | ? | – | 22µM
O=C1C(Cl)=C(N2CCCCCC2)C(=O)N1c1ccccc1 | – | – | – | 11.2µM
Cc1c(C(c2ccccc2Cl)c2c(O)c3ccccc3oc2=O)c(=O)n(-c2ccccc2)n1C (configuration not stated) | – | – | – | 7.94µM
CCOC(=O)c1ccc(N2C(=O)CC(N3CCC(O)(c4ccc(Br)cc4)CC3)C2=O)cc1 (configuration not stated) | – | – | – | ?
